From PubChem BioAssay
proKLK7 act: activates the human kallikrein-7 zymogen | AID 652039 | activation, % at 7 µM | P49862 | hit rate 0.9% among 370,000 | purified proKLK7, EDANS-DABCYL substrate fluorescence; 100% is mature enzyme control, 0% vehicle;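 active means activation above the mean of all tested compounds plus 3 SD, computed per campaign excluding outliers beyond control limits, cut at about 13% in these data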
HIF activator: HIF pathway transcriptional activation; AID 1910; U2OS HRE-luciferase reporter, luminescence; normalized: DMSO 0%, desferrioxamine 100%; activation, % at 7.5 µM (by protocol); hit rate 0.32% among 300,000;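 active means mean activation of at least 10% of the iron chelator positive control signal, with at least half of replicates also reaching 10%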
GC-B act: GC-B (human) receptor activation; P20594; HEK293-GC-B cells, CNP EC30, cGMP TR-FRET; 0% at EC30 CNP, 100% saturating CNP; activation, % at 10 µM; hit rate 0.11% among 370,000; AID 1920062;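 active means activation at 10 µM reaching about 35% in either raw or pattern-adjusted values, limit read from the data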
Target sequence (P20594 whole entry, looked up): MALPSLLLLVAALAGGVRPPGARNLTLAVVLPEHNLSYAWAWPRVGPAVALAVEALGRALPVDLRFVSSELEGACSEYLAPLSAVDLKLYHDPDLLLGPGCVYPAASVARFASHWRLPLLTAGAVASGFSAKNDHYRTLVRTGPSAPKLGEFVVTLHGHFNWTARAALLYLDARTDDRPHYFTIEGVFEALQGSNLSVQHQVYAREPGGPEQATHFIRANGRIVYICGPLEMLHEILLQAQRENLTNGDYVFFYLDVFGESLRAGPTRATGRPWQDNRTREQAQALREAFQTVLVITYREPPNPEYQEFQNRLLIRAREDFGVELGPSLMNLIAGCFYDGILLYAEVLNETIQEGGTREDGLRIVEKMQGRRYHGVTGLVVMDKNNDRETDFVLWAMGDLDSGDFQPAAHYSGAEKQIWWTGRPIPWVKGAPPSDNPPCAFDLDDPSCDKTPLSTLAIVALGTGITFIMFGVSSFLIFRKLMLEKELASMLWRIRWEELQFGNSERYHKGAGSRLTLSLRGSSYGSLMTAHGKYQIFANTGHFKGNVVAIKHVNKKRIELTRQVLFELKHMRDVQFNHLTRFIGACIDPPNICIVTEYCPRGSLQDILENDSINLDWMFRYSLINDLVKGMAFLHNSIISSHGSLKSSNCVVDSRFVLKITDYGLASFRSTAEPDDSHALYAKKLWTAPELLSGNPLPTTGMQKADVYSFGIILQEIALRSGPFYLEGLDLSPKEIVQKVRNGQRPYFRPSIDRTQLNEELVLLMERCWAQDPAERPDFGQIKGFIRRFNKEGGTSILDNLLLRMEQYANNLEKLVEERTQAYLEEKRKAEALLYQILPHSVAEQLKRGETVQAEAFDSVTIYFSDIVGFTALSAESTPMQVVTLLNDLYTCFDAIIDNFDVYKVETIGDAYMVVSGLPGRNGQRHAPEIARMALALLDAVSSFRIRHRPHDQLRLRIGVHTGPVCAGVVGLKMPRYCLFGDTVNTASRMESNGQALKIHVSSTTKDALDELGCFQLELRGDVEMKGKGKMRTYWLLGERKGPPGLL
NPR1 activator: GC-A (human) enzyme activation; hit rate 0.14% among 370,000; AID 1671463; HEK293 GC-A cells, cGMP TR-FRET, EC30 ANP; 0% at EC30 ANP, 100% saturating ANP; activation, % at 10 µM; in the data active means activation above about 40%
proKLK7 act conf: confirmation of human kallikrein-7 zymogen activators; shares compounds with proKLK7 act; purified proKLK7, EDANS-DABCYL substrate fluorescence; scaled: vehicle 0, mature enzyme 100; activation, % at 7 µM; hit rate 68% among 3,200;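 active means activation, as change over the incubation, above the mean of all tested compounds plus 3 SD, cut at about 13% in these data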
EDANS interfere: fluorescence interference counter-screen for KLK7 activators. hit rate 80% among 3,200. shares compounds with proKLK7 act. EDANS-DABCYL substrate fluorescence interference, no enzyme, 4 h; solvent 0%, active enzyme control 100%. activation, % at 7 µM;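 active means activation above the all-compound mean plus 3 SD, ignoring values outside control-based bounds, cut at about 4.8% in these data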;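 further: value is the 4 h activation minus the activation read at time zero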
Numbers stand for hits. Only some compounds are listed: those with a hit (about 1.3% of all), similar ones and a draw of the others.

How did CN1C=CC2=C(C#N)C(N)C(C#N)(C#N)C(c3ccccc3)C2C1 (stereo not given) do in these assays?
proKLK7 act: 25.4; HIF activator: inactive; GC-B act: inactive; NPR1 activator: inactive; proKLK7 act conf: 33.1; EDANS interfere: 35.2

How did O=C(COc1ccc2c3c(c(=O)oc2c1)CCC3)NCC(O)c1ccccc1 (stereo not given) do in these assays?
proKLK7 act: inactive; HIF activator: inactive; GC-B act: inactive; NPR1 activator: inactive

What do the screens show for `CN1CCN(Cc2c(O)ccc3cc(-c4ccccn4)c(=O)oc23)CC1`?
proKLK7 act: 67.1; HIF activator: inactive; GC-B act: inactive; NPR1 activator: inactive; proKLK7 act conf: 77.0; EDANS interfere: 69.0

What do the screens show for `O=C(Nc1nc2ccccc2s1)c1cccc(S(=O)(=O)N2CCc3ccccc32)c1`?
proKLK7 act: inactive; HIF activator: inactive; GC-B act: inactive; NPR1 activator: inactive

How did CN1CCSc2ccc(C(=O)NCc3cccc(Br)c3)cc21 do in these assays?
proKLK7 act: inactive; HIF activator: inactive; GC-B act: inactive; NPR1 activator: inactive

How did COc1ccc(C2C3=C(CCCC3=O)N(CC(=O)O)C3=C2C(=O)CCC3)cc1Cl do in these assays?
proKLK7 act: 26.5; HIF activator: inactive; GC-B act: inactive; NPR1 activator: inactive; proKLK7 act conf: 25.7; EDANS interfere: 34.3

Results for COc1cccc(CNc2nc(-c3cccnc3)nc3ccccc23)c1 ?
proKLK7 act: inactive; HIF activator: inactive; GC-B act: inactive; NPR1 activator: inactive

How did CNC(=O)C(C)N1c2cccc3cccc(c23)S1(=O)=O (stereo not given) do in these assays?
proKLK7 act: 14.8; HIF activator: inactive; GC-B act: inactive; NPR1 activator: inactive; proKLK7 act conf: inactive; EDANS interfere: 13.2

Results for CO[C@H]([C@H](C)/C=C/N(C)C=O)[C@@H](C)C(=O)CC[C@H](C)[C@H](O)[C@H](C)[C@H]1OC(=O)/C=C/C(C)=C/C[C@H](O)C[C@@H]2C=CC[C@@H](C[C@H](OC)[C@@H](CO)[C@@H](OC)C[C@@H](OC)[C@@H]1C)O2 ?
GC-B act: inactive; NPR1 activator: inactive

How did COC(=O)C12C=C3CC(C4CC4)=C3C(=O)N1Cc1[nH]c3ccccc3c1C2 (stereo not given) do in these assays?
proKLK7 act: inactive; GC-B act: inactive; NPR1 activator: inactive

How did C[C@H](O)[C@@H]1CN2CCc3c([nH]c4c(-c5ccc6c(c5)OCO6)cccc34)[C@@H]2C[C@@H]1N(C)C(=O)NC1CCCCC1 do in these assays?
proKLK7 act: inactive; GC-B act: inactive; NPR1 activator: inactive

What do the screens show for `C[C@]12c3[nH]c4cc(-c5ccco5)ccc4c3CCN1C(=O)[C@@H](CC(=O)NCCc1ccccn1)C[C@@H]2C(=O)N1CCOCC1`?
proKLK7 act: 112.8; GC-B act: inactive; NPR1 activator: inactive; proKLK7 act conf: 52.1; EDANS interfere: 67.9

What do the screens show for `Cc1[nH]nc2c1C(c1ccc(F)cc1)C1=C(CC(C)(C)CC1=O)N2` (stereo not given)?
proKLK7 act: 14.2; HIF activator: inactive; GC-B act: inactive; NPR1 activator: inactive; proKLK7 act conf: inactive; EDANS interfere: 11.9

What do the screens show for `O=C(Nc1nc2c(s1)CN(Cc1ccccc1)CC2)c1cccc(S(=O)(=O)N2CCc3ccccc32)c1`?
proKLK7 act: 640; HIF activator: inactive; GC-B act: inactive; NPR1 activator: inactive; proKLK7 act conf: 21; EDANS interfere: 18

What do the screens show for `CCNC(=O)C[C@H]1CC[C@H]2[C@@H](COc3ccc(NC(=O)Nc4ccccc4)cc3C(=O)N2C)O1`?
proKLK7 act: inactive; GC-B act: inactive; NPR1 activator: inactive

Results for COc1cc2cc(Oc3ccc4ccc(=O)oc4c3)c(=O)oc2cc1O[C@@H]1O[C@H](CO)[C@@H](O)[C@H](O)[C@H]1O ?
proKLK7 act: 25; GC-B act: inactive; NPR1 activator: inactive; proKLK7 act conf: 36; EDANS interfere: 49

How did COc1ccc(C2C3=C(CCCC3=O)N(CC(=O)O)C3=C2C(=O)CCC3)cc1Br do in these assays?
proKLK7 act: 30.1; GC-B act: inactive; NPR1 activator: inactive; proKLK7 act conf: 27.8; EDANS interfere: 43.3

Results for O=C(O)c1cc(-c2ccccc2)nc2nc(N3CCCCC3)sc12 ?
proKLK7 act: 16.2; HIF activator: inactive; GC-B act: inactive; NPR1 activator: inactive; proKLK7 act conf: 44.1; EDANS interfere: 41.2

Results for CCCN1C(=O)c2ccccc2NC1c1cc(OC)c(OC)c(OC)c1 (stereo not given) ?
proKLK7 act: 16.2; HIF activator: inactive; GC-B act: inactive; NPR1 activator: inactive; proKLK7 act conf: inactive; EDANS interfere: 16.1

Results for O=C(NCc1ccc(C(F)(F)F)cc1)O[C@H]1CC[C@@]23CCCN2C(=O)CCC[C@H]3C1 ?
GC-B act: inactive; NPR1 activator: inactive

What do the screens show for `CC[C@]12c3[nH]c4cc(-c5ccco5)ccc4c3CCN1C(=O)[C@@H](CC(=O)NCCc1ccccn1)C[C@@H]2C(=O)N1CCN(C(=O)c2ccco2)CC1`?
proKLK7 act: 150.9; GC-B act: inactive; NPR1 activator: inactive; proKLK7 act conf: 119.4; EDANS interfere: 137.9

Results for COc1cnc(-c2ccccn2)nc1Oc1ccccc1 ?
proKLK7 act: inactive; HIF activator: inactive; GC-B act: inactive; NPR1 activator: inactive

Results for Cc1cc2[nH]c(=O)c(=O)[nH]c2cc1S(=O)(=O)NCc1ccccc1 ?
proKLK7 act: 22.6; HIF activator: inactive; GC-B act: inactive; NPR1 activator: inactive; proKLK7 act conf: inactive; EDANS interfere: 6.0

How did COc1nc(OC)nc(N2CCC(C(=O)N(C)Cc3ccccc3F)CC2)n1 do in these assays?
proKLK7 act: inactive; GC-B act: inactive; NPR1 activator: inactive

Results for CCN(CC)CCN(C(=O)c1cc2c(ccc3ccccc32)oc1=O)c1nc2cc3c(cc2s1)OCCO3 ?
proKLK7 act: 45.6; HIF activator: inactive; GC-B act: inactive; NPR1 activator: inactive; proKLK7 act conf: 61.4; EDANS interfere: 65.2

What do the screens show for `Cc1ccc(Nc2cc(C)nn2-c2nc(C)cc(C)n2)cc1`?
proKLK7 act: inactive; HIF activator: inactive; GC-B act: inactive; NPR1 activator: inactive

Results for Cc1cc(OC(C)C(=O)NCc2ccccn2)c2c(C)cc(=O)oc2c1 (stereo not given) ?
proKLK7 act: 14.0; HIF activator: inactive; GC-B act: inactive; NPR1 activator: inactive; proKLK7 act conf: inactive; EDANS interfere: 11.6

What do the screens show for `O=C(CN1C(=O)NC2(CCCC2)C1=O)Oc1ccc2ccc(=O)oc2c1`?
proKLK7 act: 67.0; GC-B act: inactive; NPR1 activator: inactive; proKLK7 act conf: 63.1; EDANS interfere: 71.6

How did CCN(CC(=O)NCc1ccc(F)cc1)C(=O)/C=C/c1cc(OC)ccc1OC do in these assays?
proKLK7 act: 69.0; HIF activator: inactive; GC-B act: inactive; NPR1 activator: inactive; proKLK7 act conf: 59.9; EDANS interfere: 65.5
